The record followed here is the supplement of paper PMC13380429.

The subject of the experiment is Vero E6 infected with SARS-CoV-2. Nature of the experiment: inhibition of SARS-CoV-2 cytopathic effect; higher = more antiviral protection, active = above 15. The settings on record: 48 h. A general note: Damage to the host cells serves as the signal in cytopathic effect assays.

A number with no mark means an inactive call.

`COc1ccc(CCN(C)CCCC(C#N)(c2cc(OC)c(OC)c(OC)c2)C(C)C)cc1OC` (stereo not given) [gallopamil]: the “inhibition of SARS-CoV-2 cytopathic effect” value (shortened to “inhibition”) was -0.29% (1 nM); 0.76% (8.33 nM); -0.41% (100 nM); 0.33% (833.33 nM); -2.43% (10000 nM).

Consider `C[C@@H]1CCC[C@H](C)N1NC(=O)c1ccc(Cl)c(S(N)(=O)=O)c1` [clopamide], for which the “inhibition” value is, setting by setting: (1 nM) -1.53%; (8.33 nM) 2.77%; (100 nM) 0.22%; (833.33 nM) 5.88%; (10000 nM) -2.61%.

On to `Nc1ccc(-c2ccc3ncc4ccc(=O)n(-c5cccc(C(F)(F)F)c5)c4c3c2)cn1` [torin-2], for which the “inhibition” value reads like this: (1 nM) 0.99%; (8.33 nM) -0.26%; (100 nM) -2.28%; (833.33 nM) -4.78%; (10000 nM) -8.11%.

Regarding `c1cnc(N2CCN(Cc3ccc4c(c3)OCO4)CC2)nc1` [piribedil], the “inhibition” value reads like this: (1 nM) -0.1%; (8.33 nM) 15.4% (active); (100 nM) 1.85%; (833.33 nM) -0.64%; (10000 nM) 0.85%.

Consider `CC1(C)S[C@@H]2[C@H](NC(=O)C(C(=O)O)c3ccccc3)C(=O)N2[C@H]1C(=O)O` (stereo not given in full) [carbenicillin], for which the “inhibition” value runs as follows: (1 nM) 2.76%; (8.33 nM) 1.83%; (100 nM) 0.55%; (833.33 nM) 2.42%; (10000 nM) 0.1%.

Regarding `CS(=O)(=O)c1ccc(-c2cnc(NCc3ccco3)n3cnnc23)cc1`, the “inhibition” value reads like this: (1 nM) 4.45%; (8.33 nM) 2.39%; (100 nM) 0.36%; (833.33 nM) -0.76%; (10000 nM) -0.13%.

Consider `CO[C@@]12[C@H](COC(N)=O)C3=C(C(=O)C(C)=C(N)C3=O)N1C[C@@H]1N[C@@H]12` [mitomycin-C], for which the “inhibition” value is -6.42% (1 nM); -2.65% (8.33 nM); -0.38% (100 nM); -1.53% (833.33 nM); -5.17% (10000 nM).

For the compound `O=C1NC(=O)C(c2cnc3ccccn23)=C1c1cn2c3c(cc(F)cc13)CN(C(=O)N1CCCCC1)CC2`, the “inhibition” value is 0.79% (1 nM); 7.15% (8.33 nM); 14.4% (100 nM); 16% (active) (833.33 nM); 14.8% (10000 nM).

Regarding `NCCNC(=O)c1ccc(Cl)cn1` [lazabemide], the “inhibition” value was 1.32% (1 nM); -0.18% (8.33 nM); -0.23% (100 nM); -0.24% (833.33 nM); 3.29% (10000 nM).

`Cc1ccc(-c2ccc(F)cc2COc2ccc(CCC(=O)O)cc2)cc1`: the “inhibition” value by setting is: (1 nM) -2.64%; (8.33 nM) 0.79%; (100 nM) -1.34%; (833.33 nM) 0.38%; (10000 nM) -1.53%.

Turning to `CCN1CCCC1=O` [1-ethyl-2-pyrrolidone], the “inhibition” value is, setting by setting: (1 nM) -1.68%; (8.33 nM) 2.91%; (100 nM) 3.54%; (833.33 nM) -0.7%; (10000 nM) -2.48%.

Consider `COc1cc2c(Nc3ccc(Cl)c(Cl)c3F)ncnc2cc1OC[C@@H]1C[C@@H]2CN(C)C[C@@H]2C1`, for which the “inhibition” value is, setting by setting: (1 nM) -2.06%; (8.33 nM) -2.66%; (100 nM) -5.42%; (833.33 nM) -14.7%; (10000 nM) -22.4%.

Turning to `N=C(N)NCc1cccc(I)c1` [iobenguane], the “inhibition” value is, setting by setting: (1 nM) -1.82%; (8.33 nM) -0.29%; (100 nM) 1.79%; (833.33 nM) 2.26%; (10000 nM) 6.21%.

As for `CC1(C)OC[C@@H](COC(=O)CCc2ccc(OC[C@@H](O)CNCCNC(=O)N3CCOCC3)cc2)O1` [landiolol], the “inhibition” value (1 nM) is -7.81%; the “inhibition” value (8.33 nM) is -4.59%; the “inhibition” value (100 nM) was -1.18%; the “inhibition” value (833.33 nM) is -1.43%; the “inhibition” value (10000 nM) was -1.67%.

On to `Cc1c(Cl)cccc1Nc1ccccc1C(=O)O` [tolfenamic-acid], for which the “inhibition” value is -1.57% (1 nM); -0.57% (8.33 nM); 1.25% (100 nM); 0.34% (833.33 nM); -0.7% (10000 nM).

On to `COc1cc(N2CCC(N3CCN(C)CC3)CC2)ccc1Nc1ncc(Cl)c(Nc2ccccc2S(=O)(=O)C(C)C)n1`, for which the “inhibition” value (1 nM) was -0.23%; the “inhibition” value (8.33 nM) was -4.02%; the “inhibition” value (100 nM) is -0.56%; the “inhibition” value (833.33 nM) was -0.6%; the “inhibition” value (10000 nM) is -15.5%.

Turning to `COc1cc2c(CCNC(C)=O)c[nH]c2cc1Cl` [6-chloromelatonin], the “inhibition” value (1 nM) was 0.92%; the “inhibition” value (8.33 nM) was 0.78%; the “inhibition” value (100 nM) was -1.78%; the “inhibition” value (833.33 nM) is 4.57%; the “inhibition” value (10000 nM) is -13.2%.

Consider `COc1cccc(CN(C(=O)CC(C)(C)C)[C@H]2C[C@@H](C(=O)N3CCNCC3)N(Cc3ccc4c(c3)OCO4)C2)c1`, for which the “inhibition” value is 7.37% (1 nM); 2.78% (8.33 nM); 5.86% (100 nM); -0.43% (833.33 nM); -2.99% (10000 nM).
